Test results published in article PMC7862700, “An all-to-all approach to the identification of sequence-specific readers for epigenetic DNA modifications on cytosine”.

Assays:
Test in all cases: DAPPL (digital affinity profiling via proximity ligation, sequencing); 10 mM Tris-HCl pH 7.5, 50 mM NaCl, 1 mM DTT, 4% glycerol, room temperature, 30 min; GST-TFs on glutathione beads, 16-mer random dsDNA library, 0.1% formaldehyde crosslink after washing; high values mean tight binding
FEV = target: T1, FEV (Homo sapiens, UniProt Q99581 1-238); conditions: protein: recombinant; tags: N-terminal GST; dsDNA, one strand shown
T1 sequence: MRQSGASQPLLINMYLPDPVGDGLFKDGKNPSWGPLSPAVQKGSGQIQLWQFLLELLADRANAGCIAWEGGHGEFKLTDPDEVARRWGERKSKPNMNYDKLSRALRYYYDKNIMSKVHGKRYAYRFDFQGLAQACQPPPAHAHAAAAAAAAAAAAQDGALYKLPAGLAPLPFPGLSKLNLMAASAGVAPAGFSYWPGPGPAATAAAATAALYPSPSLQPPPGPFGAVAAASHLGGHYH
In short: (§1)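 Human transcription factors carrying a GST fusion were produced in yeast, bound to glutathione beads, tagged with DNA barcodes and pooled together with a tag-only sample. Each pool was held with 200 nmole of a random double-stranded 16-mer DNA library in Tris/NaCl/DTT/glycerol buffer for 30 min at room temperature, then washed, crosslinked in 0.1% formaldehyde, proximity-ligated with BsaI/T4 ligase (1 h, 37 °C), PCR-amplified and sequenced on an Illumina NextSeq500. Binding signal is the read frequency of each hexamer for a given factor divided by its frequency in the tag-only sample.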

ETV5 = ETV5 (Homo sapiens, UniProt P41161 1-510); conditions: protein: recombinant; tags: N-terminal GST; dsDNA, one strand shown
Sequence of ETV5 (P41161 whole entry): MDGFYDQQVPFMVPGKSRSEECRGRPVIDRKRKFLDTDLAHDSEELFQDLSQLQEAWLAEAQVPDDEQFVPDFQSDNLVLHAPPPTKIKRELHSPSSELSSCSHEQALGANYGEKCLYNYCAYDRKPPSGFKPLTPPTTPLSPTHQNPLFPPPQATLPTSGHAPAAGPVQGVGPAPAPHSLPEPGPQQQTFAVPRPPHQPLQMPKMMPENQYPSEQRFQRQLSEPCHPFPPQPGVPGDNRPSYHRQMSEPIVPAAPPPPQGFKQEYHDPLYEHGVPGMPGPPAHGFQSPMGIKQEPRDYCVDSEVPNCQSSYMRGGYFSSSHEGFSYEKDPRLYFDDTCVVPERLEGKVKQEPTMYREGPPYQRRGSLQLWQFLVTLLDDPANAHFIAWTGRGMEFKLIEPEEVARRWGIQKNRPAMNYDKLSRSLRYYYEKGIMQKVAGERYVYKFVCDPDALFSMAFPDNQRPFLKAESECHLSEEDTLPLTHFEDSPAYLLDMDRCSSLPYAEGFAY
In short: as §1

HSF1 = HSF1 (Homo sapiens, UniProt Q00613 1-529); conditions: protein: recombinant; tags: N-terminal GST; chain copies: 3; dsDNA, one strand shown
Sequence of HSF1 (Q00613 whole entry): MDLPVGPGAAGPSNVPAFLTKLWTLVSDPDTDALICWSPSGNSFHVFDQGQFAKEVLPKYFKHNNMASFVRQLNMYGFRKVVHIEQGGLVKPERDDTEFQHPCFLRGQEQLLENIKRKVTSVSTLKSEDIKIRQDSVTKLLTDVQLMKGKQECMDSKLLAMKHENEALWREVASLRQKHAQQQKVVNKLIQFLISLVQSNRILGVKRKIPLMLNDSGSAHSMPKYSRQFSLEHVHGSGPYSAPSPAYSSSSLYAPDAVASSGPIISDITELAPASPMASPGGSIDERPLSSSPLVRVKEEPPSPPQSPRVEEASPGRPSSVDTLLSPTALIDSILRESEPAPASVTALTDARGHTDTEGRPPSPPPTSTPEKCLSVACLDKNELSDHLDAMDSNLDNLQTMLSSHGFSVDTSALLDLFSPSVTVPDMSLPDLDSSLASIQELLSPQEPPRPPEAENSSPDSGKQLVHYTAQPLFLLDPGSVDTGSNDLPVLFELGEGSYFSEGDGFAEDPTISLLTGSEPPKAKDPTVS
In short: as §1

SPIC = target: T2, SPIC (Homo sapiens, UniProt Q8N5J4 1-248); conditions: protein: recombinant; tags: N-terminal GST; dsDNA, one strand shown
T2 sequence: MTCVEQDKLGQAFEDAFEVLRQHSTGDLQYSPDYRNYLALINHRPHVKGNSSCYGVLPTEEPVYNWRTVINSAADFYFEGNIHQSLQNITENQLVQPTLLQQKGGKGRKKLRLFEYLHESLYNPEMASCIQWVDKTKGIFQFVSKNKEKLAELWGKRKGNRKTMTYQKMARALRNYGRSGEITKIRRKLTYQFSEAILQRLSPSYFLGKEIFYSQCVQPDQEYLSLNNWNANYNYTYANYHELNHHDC
In short: as §1

ELF4 = ELF4 (Homo sapiens, UniProt Q99607 1-663); conditions: protein: recombinant; tags: N-terminal GST; dsDNA, one strand shown
Sequence of ELF4 (Q99607 whole entry): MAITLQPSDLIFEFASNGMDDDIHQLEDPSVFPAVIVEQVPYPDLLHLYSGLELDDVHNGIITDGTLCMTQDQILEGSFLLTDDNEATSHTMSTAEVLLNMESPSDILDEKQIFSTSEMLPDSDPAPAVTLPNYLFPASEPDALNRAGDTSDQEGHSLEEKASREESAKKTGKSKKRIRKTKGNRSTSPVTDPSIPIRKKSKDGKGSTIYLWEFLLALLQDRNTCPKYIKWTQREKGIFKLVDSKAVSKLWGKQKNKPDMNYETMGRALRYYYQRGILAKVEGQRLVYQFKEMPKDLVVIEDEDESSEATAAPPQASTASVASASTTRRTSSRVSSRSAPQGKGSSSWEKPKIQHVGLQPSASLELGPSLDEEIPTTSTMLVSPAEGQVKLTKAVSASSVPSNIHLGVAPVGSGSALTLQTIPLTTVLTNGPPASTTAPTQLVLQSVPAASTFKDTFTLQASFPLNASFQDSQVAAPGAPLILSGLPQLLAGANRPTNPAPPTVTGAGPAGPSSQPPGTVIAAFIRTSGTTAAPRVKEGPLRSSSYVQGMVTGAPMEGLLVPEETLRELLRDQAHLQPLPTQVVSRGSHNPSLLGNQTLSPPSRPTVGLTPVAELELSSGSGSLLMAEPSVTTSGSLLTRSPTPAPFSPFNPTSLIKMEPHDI
In short: as §1

ELK4 = target: T3, ELK4 (Homo sapiens, UniProt P28324-2 1-405); conditions: protein: recombinant; tags: N-terminal GST; dsDNA, one strand shown
T3 sequence: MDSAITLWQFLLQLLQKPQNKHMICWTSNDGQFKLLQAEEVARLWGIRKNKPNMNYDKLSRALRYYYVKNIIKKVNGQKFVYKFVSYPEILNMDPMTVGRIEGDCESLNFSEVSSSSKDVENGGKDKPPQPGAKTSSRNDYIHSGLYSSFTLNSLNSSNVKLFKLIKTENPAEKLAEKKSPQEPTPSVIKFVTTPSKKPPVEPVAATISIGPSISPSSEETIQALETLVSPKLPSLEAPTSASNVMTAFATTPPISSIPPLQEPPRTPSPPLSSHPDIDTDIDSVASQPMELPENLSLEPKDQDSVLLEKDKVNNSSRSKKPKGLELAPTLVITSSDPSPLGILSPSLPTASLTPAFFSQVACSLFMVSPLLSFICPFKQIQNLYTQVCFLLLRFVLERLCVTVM
In short: as §1

ETV2 = target: T4, ETV2 (Homo sapiens, UniProt O00321 1-342); conditions: protein: recombinant; tags: N-terminal GST; dsDNA, one strand shown
T4 sequence: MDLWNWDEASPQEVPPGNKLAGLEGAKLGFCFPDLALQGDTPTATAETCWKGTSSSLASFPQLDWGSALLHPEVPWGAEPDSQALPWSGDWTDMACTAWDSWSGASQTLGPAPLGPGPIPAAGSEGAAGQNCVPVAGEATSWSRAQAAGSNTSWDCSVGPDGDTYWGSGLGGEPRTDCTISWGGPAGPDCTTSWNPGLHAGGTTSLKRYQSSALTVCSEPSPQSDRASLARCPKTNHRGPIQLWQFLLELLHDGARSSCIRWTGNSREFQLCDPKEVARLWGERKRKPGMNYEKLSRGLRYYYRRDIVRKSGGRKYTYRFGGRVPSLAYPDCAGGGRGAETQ
In short: as §1

ELF3 = target: T5, ELF3 (Homo sapiens, UniProt P78545 1-371); conditions: protein: recombinant; tags: N-terminal GST; dsDNA, one strand shown
T5 sequence: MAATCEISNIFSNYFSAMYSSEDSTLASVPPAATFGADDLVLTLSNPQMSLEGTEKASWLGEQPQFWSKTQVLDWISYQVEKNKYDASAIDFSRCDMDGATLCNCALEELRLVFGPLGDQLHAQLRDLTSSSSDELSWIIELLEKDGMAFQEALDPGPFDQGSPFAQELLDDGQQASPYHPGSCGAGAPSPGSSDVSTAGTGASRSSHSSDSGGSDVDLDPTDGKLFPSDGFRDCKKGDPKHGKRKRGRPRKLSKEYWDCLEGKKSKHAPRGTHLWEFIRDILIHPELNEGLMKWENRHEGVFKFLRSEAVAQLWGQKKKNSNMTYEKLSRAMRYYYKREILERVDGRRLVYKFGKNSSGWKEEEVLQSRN
In short: as §1

CRX = CRX (Homo sapiens, UniProt O43186 1-299); conditions: protein: recombinant; tags: N-terminal GST; dsDNA, one strand shown
Sequence of CRX (O43186 whole entry): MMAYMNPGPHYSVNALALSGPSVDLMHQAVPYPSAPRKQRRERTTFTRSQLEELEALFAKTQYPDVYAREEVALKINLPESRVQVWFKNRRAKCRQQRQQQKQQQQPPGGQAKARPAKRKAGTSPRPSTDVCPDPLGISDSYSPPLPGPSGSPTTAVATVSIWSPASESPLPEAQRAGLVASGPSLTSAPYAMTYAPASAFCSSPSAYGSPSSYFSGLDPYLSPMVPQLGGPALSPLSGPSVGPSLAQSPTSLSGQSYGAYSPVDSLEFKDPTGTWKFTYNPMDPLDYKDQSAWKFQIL
In short: as §1

ETV1 = ETV1 (Homo sapiens, UniProt P50549 1-477); conditions: protein: recombinant; tags: N-terminal GST; dsDNA, one strand shown
Sequence of ETV1 (P50549 whole entry): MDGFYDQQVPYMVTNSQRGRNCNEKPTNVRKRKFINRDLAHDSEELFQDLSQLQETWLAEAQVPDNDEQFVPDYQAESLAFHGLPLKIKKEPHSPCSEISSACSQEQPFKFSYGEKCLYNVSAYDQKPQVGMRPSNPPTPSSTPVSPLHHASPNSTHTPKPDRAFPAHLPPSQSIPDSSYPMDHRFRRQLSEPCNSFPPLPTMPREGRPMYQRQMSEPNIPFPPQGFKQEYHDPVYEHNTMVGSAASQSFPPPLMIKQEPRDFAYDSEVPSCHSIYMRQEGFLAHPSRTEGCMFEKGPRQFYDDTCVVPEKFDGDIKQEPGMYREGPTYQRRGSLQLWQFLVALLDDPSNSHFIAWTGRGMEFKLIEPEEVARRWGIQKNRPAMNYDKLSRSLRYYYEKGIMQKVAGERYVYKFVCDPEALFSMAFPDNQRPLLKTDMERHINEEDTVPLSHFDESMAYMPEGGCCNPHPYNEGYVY
In short: as §1

ERF = target: T6, ERF (Homo sapiens, UniProt P50548 1-548); conditions: protein: recombinant; tags: N-terminal GST; dsDNA, one strand shown
T6 sequence: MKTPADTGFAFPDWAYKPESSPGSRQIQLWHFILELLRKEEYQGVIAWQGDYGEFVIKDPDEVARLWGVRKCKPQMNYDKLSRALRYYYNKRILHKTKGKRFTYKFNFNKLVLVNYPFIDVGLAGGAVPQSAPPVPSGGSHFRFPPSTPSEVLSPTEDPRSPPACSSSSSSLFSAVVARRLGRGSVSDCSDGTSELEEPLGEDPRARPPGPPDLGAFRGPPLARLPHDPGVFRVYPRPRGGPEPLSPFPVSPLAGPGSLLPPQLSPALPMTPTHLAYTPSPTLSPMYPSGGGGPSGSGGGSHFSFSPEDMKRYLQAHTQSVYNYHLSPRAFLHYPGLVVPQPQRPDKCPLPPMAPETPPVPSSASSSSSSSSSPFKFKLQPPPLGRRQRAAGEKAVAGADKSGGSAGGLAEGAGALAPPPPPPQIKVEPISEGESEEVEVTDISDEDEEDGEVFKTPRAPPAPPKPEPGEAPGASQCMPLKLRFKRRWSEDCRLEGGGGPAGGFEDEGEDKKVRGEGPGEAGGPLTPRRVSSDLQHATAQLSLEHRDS
In short: as §1

ETV3L = target: T7, ETV3L (Homo sapiens, UniProt Q6ZN32 1-361); conditions: protein: recombinant; tags: N-terminal GST; dsDNA, one strand shown
T7 sequence: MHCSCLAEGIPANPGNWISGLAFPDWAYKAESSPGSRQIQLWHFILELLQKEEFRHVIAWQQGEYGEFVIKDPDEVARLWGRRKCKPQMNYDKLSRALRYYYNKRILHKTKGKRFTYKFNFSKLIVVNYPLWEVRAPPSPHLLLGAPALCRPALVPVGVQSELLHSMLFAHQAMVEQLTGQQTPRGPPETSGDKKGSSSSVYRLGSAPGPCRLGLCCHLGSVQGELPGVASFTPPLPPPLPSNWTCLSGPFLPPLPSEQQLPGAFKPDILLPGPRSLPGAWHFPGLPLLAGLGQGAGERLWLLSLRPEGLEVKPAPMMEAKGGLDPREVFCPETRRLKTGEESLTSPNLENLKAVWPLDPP
In short: as §1

ETS2 = target: T8, ETS2 (Homo sapiens, UniProt P15036 1-469); conditions: protein: recombinant; tags: N-terminal GST; dsDNA, one strand shown
T8 sequence: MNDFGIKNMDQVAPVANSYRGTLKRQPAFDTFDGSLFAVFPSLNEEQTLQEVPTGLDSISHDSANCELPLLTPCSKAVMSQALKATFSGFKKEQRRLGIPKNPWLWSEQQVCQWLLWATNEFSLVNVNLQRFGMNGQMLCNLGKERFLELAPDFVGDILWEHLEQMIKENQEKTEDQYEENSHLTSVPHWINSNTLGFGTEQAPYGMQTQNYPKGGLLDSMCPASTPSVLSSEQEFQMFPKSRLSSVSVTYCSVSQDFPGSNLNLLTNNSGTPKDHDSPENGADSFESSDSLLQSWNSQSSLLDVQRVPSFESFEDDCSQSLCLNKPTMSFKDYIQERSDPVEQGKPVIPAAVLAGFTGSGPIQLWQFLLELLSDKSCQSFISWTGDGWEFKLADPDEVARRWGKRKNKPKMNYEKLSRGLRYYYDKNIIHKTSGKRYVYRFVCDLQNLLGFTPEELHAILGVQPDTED
In short: as §1

SPDEF = target: T9, SPDEF (Homo sapiens, UniProt O95238 1-335); conditions: protein: recombinant; tags: N-terminal GST; dsDNA, one strand shown
T9 sequence: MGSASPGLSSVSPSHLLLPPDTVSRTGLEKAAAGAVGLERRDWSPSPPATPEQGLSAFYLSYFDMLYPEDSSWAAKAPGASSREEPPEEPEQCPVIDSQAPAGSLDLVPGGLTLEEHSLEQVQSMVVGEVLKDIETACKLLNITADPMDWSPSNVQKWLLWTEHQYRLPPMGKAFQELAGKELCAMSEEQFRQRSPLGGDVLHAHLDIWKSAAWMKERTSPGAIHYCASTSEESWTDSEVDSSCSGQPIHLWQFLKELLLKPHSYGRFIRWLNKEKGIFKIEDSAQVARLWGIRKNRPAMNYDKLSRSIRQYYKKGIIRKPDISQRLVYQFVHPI
In short: as §1

ETV7 = target: T10, ETV7 (Homo sapiens, UniProt Q9Y603 1-341); conditions: protein: recombinant; tags: N-terminal GST; dsDNA, one strand shown
T10 sequence: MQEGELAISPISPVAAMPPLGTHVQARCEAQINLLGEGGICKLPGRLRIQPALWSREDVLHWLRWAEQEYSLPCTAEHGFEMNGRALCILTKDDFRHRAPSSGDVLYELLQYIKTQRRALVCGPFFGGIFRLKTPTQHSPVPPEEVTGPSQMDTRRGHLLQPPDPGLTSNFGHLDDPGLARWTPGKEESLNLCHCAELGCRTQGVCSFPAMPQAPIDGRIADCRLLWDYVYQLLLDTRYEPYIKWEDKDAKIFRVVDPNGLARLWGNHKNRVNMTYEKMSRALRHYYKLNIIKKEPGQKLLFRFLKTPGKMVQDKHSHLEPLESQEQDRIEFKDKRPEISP
In short: as §1

ELF5 = target: T11, ELF5 (Homo sapiens, UniProt Q9UKW6-2 1-255); conditions: protein: recombinant; tags: N-terminal GST; dsDNA, one strand shown
T11 sequence: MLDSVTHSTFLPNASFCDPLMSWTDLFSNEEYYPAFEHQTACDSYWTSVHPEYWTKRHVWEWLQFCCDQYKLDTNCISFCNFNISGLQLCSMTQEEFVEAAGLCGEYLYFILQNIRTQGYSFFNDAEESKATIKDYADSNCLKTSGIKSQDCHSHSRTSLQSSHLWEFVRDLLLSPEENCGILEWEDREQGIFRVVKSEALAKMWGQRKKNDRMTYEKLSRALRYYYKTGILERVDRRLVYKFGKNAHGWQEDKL
In short: as §1

ETV3 = target: T12, ETV3 (Homo sapiens, UniProt P41162-2 1-143); conditions: protein: recombinant; tags: N-terminal GST; dsDNA, one strand shown
T12 sequence: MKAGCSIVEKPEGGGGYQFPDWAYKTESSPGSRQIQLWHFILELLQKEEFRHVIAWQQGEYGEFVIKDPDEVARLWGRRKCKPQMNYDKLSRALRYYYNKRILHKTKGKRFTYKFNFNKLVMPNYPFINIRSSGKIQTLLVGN
In short: as §1

ETV6 = ETV6 (Homo sapiens, UniProt P41212 1-452); conditions: protein: recombinant; tags: N-terminal GST; dsDNA, one strand shown
Sequence of ETV6 (P41212 whole entry): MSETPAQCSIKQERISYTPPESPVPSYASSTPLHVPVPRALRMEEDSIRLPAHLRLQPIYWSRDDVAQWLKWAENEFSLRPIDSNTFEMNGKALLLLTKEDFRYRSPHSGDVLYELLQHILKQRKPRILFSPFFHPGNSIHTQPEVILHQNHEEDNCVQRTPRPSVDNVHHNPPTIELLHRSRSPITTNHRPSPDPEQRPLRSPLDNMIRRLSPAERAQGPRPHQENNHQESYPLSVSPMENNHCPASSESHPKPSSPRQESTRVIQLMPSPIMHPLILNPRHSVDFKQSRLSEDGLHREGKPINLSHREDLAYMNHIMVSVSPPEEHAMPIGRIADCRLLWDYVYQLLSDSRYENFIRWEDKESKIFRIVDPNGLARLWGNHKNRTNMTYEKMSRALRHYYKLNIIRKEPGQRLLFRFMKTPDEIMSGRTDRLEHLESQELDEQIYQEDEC
In short: as §1

GTATCT was tested. Which binding signal (FEV) did it give?
The binding signal was 1.14 fold enrichment (6-mer frequency, TF over GST control).

What about the binding signal (ETV5) of the same sequence?
The binding signal was 1.11 fold enrichment (6-mer frequency, TF over GST control).

What about the binding signal (HSF1) of the same sequence?
The binding signal was 1.15 fold enrichment (6-mer frequency, TF over GST control).

And the binding signal (SPIC)?
The binding signal was 1.15 fold enrichment (6-mer frequency, TF over GST control).

And the binding signal (ELF4)?
Its binding signal is 1.14 fold enrichment (6-mer frequency, TF over GST control).

What about the binding signal (ELK4) of the same sequence?
Its binding signal is 1.22 fold enrichment (6-mer frequency, TF over GST control).

What about the binding signal (ETV2) of the same sequence?
Its binding signal is 1.23 fold enrichment (6-mer frequency, TF over GST control).

And the binding signal (ELF3)?
Its binding signal is 1.26 fold enrichment (6-mer frequency, TF over GST control).

What about the binding signal (CRX) of the same sequence?
The binding signal was 1.02 fold enrichment (6-mer frequency, TF over GST control).

What about the binding signal (ETV1) of the same sequence?
The binding signal was 1.15 fold enrichment (6-mer frequency, TF over GST control).

And the binding signal (ERF)?
Its binding signal is 1.16 fold enrichment (6-mer frequency, TF over GST control).

What about the binding signal (ETV3L) of the same sequence?
The binding signal was 1.16 fold enrichment (6-mer frequency, TF over GST control).

And the binding signal (ETS2)?
The binding signal was 1.05 fold enrichment (6-mer frequency, TF over GST control).

And the binding signal (SPDEF)?
Its binding signal is 1.14 fold enrichment (6-mer frequency, TF over GST control).

What about the binding signal (ETV7) of the same sequence?
Its binding signal is 1.14 fold enrichment (6-mer frequency, TF over GST control).

And the binding signal (ELF5)?
Its binding signal is 1.18 fold enrichment (6-mer frequency, TF over GST control).

What about the binding signal (ETV3) of the same sequence?
Its binding signal is 1.13 fold enrichment (6-mer frequency, TF over GST control).

What about the binding signal (ETV6) of the same sequence?
The binding signal was 1.19 fold enrichment (6-mer frequency, TF over GST control).
